From PubChem
Most compounds without a hit are left out; they make up all but 4.2% or so of the library.
S1P4 antagonist: blocks the human S1P4 receptor. S1P4-expressing cells, antagonist mode, reporter read-out. 220,000 tested, 0.26% active. inhibition, % at 4.98 µM. O95977; in the data active = inhibition above about 29%
Target sequence (O95977 whole entry, looked up): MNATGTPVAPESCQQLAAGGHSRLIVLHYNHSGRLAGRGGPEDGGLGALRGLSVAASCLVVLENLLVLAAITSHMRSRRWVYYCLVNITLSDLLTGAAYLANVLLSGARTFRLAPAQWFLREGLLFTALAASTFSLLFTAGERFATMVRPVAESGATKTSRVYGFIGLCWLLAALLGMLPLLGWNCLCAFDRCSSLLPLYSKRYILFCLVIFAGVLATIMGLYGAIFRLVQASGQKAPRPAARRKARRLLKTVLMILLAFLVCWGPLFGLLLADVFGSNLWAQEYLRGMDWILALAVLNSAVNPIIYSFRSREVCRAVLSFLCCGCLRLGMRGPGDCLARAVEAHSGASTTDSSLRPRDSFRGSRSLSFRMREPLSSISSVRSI
CHOP inh: inhibitors of CHOP induction in ER stress response. CHO-K1 CHOP-promoter luciferase, tunicamycin-induced, 15-18 h. inhibition, % at 10 µM. 220,000 tested, 3.8% active;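 active = compounds that reduced the stress-induced luciferase reporter signal by more than about 70% of percent inhibition, limit read from the data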
Hsp70 activator: transcriptional activators of Hsp70; AID 1203; HeLa Hsp70 promoter luciferase reporter, luminescence; scaled: vehicle 0, proteasome-inhibitor control 100%; 200,000 tested, 0.04% active; activation, % at 10 µM;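 active = activation above the mean across all tested compounds plus 3 SD, cutoff set per campaign, cut at about 5.5% in these data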
S1P4 ag: agonists of human S1P4 receptor. O95977. 220,000 tested, 0.35% active. S1P4-expressing cell line, agonist reporter assay. activation, % at 4.98 µM; in the data active = activation above about 11%
CHOP confirm: confirmation of CHOP induction inhibitors | shares compounds with CHOP inh | CHO-CHOP promoter luciferase reporter, tunicamycin-induced, luminescence | inhibition, % at 10 µM | 2,100 tested, 45% active | AID 504437;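 active = mean of three repeat readings of reporter signal inhibition above a set limit, cut at about 70% in these data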
Hits are given with their value; i = inactive; nt = not tested or not shown.

SMILES	S1P4 antagonist	CHOP inh	Hsp70 activator	S1P4 ag	CHOP confirm
Cn1c2ccccc2c(=O)c2c(=O)n(C3CCCCC3)c(-c3cccs3)nc21	i	97	i	i	i
CC(=O)N1CCN(CCN(CC2C(C)C=C(C)CC2C)C(C)=O)CC1 (stereo unspecified)	i	i	i	i	nt
Cc1cccc(Nc2nc(N)c([N+](=O)[O-])c(N3CCC(C)CC3)n2)c1	i	104.4	i	i	i
CCCc1nc(SCC(=O)Nc2ccccc2)c2c(=O)n(C)c(=O)n(C)c2n1	i	98.5	i	i	i
Cc1cc(N)ccc1NC(=O)c1ccccc1	i	i	i	i	nt
Cn1cccc1C(=O)OCC(=O)Nc1ccc2c(c1)OCO2	i	i	i	i	nt
CS(=O)(=O)c1ccc(C(=O)Nc2ccc(N3CCCCC3)cc2)c(Cl)c1	i	i	i	i	nt
Cc1csc(NC(=O)CSc2nnc3c4ccccc4nc(C(C)(C)C)n23)n1	i	105	i	i	125
Cc1ccc(NC(=O)Nc2nnc(-c3ccncc3)s2)cc1C	i	103.8	i	i	i
O=C(Nc1ccc(Br)c(C(F)(F)F)c1)c1ccc(C(F)(F)F)cc1	i	102	nt	i	98
O=C(Nc1ccc(O)c(-c2nc3ccccc3s2)c1)c1cc(=O)c2ccccc2o1	i	107.9	i	i	i
Cc1ccc(NC(=O)CSc2nc3ccccc3c3nc(CCc4c(C)n[nH]c4C)nn23)cc1F	i	108	i	i	79
Cc1cc(Cl)ccc1N=c1ssnc1Cl	i	108.5	i	i	i
COC(=O)CCS(=O)(=O)c1ccc(NC(C)=O)cc1	i	i	i	i	nt
CC(=O)c1c(-c2ccccc2)c2cc(Cl)ccc2[nH]c1=O	i	i	i	i	nt
COc1ccc2c(c1)C=C(CN1CCC(CO)(CCc3ccccc3)CC1)CO2	i	i	i	i	nt
Cc1occc1C(=O)Nc1sc2c(c1C(N)=O)CCCCC2	i	96	i	i	i
CCc1cc2c(C)ccc(C)c2nc1SCC(=O)Nc1c[nH]c(=O)[nH]c1=O	i	100.6	i	i	i
CC(=O)N1CCc2cc(Br)cc(S(=O)(=O)N3CCc4ccccc43)c21	i	i	i	i	nt
Cc1ccc(O)c(-c2cc(C(=O)Nc3ccc(S(=O)(=O)N4CC(C)OC(C)C4)cc3)[nH]n2)c1 (stereo unspecified)	i	99	i	i	i
COc1ccc(CN(CC(=O)NCC2CCCO2)C(=O)CCC(=O)Nc2cc(C)ccn2)cc1 (stereo unspecified)	i	i	i	i	nt
COc1cc(C(=O)O/N=C(\N)c2ccc([N+](=O)[O-])cc2)cc(OC)c1OC	i	i	i	i	nt
Cc1cccc(OCC(=O)N/N=C/c2cccn2C)c1	i	i	nt	i	nt
O=C(c1ccc(COc2ccc(Br)cc2)o1)N1N=C(C(F)F)CC1(O)C(F)F (stereo unspecified)	i	108	i	i	i
CCOc1cccc(/C=C2/NC(=O)N(CC(=O)Nc3cccc(C)c3)C2=O)c1O	i	104	i	i	i
SMILES	S1P4 antagonist	CHOP inh	Hsp70 activator	S1P4 ag	CHOP confirm
COC(=O)C(Nc1ccccc1Cl)(c1cc(C)c(O)c(C)c1)C(F)(F)F (stereo unspecified)	i	109.3	i	i	96.7
CCc1nc2ccccc2c(=O)n1NC(=O)c1c(O)c2ccccc2n(CC)c1=O	i	i	i	i	nt
O=C(CSc1ccc(C(F)(F)F)cc1[N+](=O)[O-])Nc1ccccc1	i	96.7	i	i	i
Cc1ccc(C)c(OCc2ccc(C(=O)N3N=C(C(F)F)CC3(O)C(F)F)o2)c1 (stereo unspecified)	i	108	i	i	120
O=C(Nc1cc(Cl)ccc1O)c1cc2n(n1)C(C(F)(F)F)CC(c1ccc3c(c1)OCO3)N2 (stereo unspecified)	i	105	i	i	89
O=C1C=C(Nc2ccc(O)cc2)C(=O)c2ccccc21	i	i	nt	i	nt
COc1ccc(C(CC(=O)NCCN2CCOCC2)NS(=O)(=O)c2ccc(C)cc2)cc1 (stereo unspecified)	i	i	i	i	nt
O=C(CCl)Nc1cccc(Oc2ccccc2)c1	i	107	i	i	i
COc1ccc(NC(=O)c2oc3ccccc3c2NC(=O)C(C)(C)C)cc1	i	103.4	i	i	i
COc1cccc(-c2nc(C(N)=O)c3[nH]c(=O)n(-c4cccc(Cl)c4)c3n2)c1OC	i	i	i	i	nt
CN=C(Nc1cc(Cl)ccc1Cl)SC1CC(=O)N(c2ccc(C(=O)OC)cc2)C1=O (stereo unspecified)	i	105	i	i	i
CCCn1c(N/N=C(C)\C=C\c2ccccc2)nc2c1c(=O)[nH]c(=O)n2C	i	103.5	i	i	i
O=C(NNC(=O)c1cccs1)c1ccc(Br)o1	i	i	i	i	nt
CCCCOCCCNC(=O)N[C@@H](CC(C)C)C(=O)O	i	i	i	i	nt
COC(=O)c1ccc(/C=N/N2CCN(Cc3ccc(C)cc3C)CC2)cc1	i	i	i	i	nt
